About 2,900 (6.9%) of roughly 42,000 sequences were called active. No stated cut-off is given here; in the data, active = GI50 up to about 1.1 µM and inactive = higher. The full list was thinned out, with actives kept by preference. Entries with a potency or affinity are not part of this list.

For this test, the system named is T47D.
In the case of “[Bis(aminomethyl)tetramethylenesilane]dichloropaltinum(II), CHEMBL2146205”, the GI50 – broadly, the concentration at which growth is held to half of that of the control – is 5 µM. This lies in the single-digit micromolar range. In the case of “[Bis(aminomethyl)pentamethylenesilane]dichloropaltinum(II), CHEMBL2146202”, growth was halved (GI50) at 1.34 µM.

In turn, “[Bis(aminomethyl)pentamethylenesilane]tetrachloropaltinum(IV), CHEMBL2146204” showed a GI50 of 2.18 µM. This GI50 is about 1.6-fold higher than that of the substance before. “[Bis(aminomethyl)dimethylsilane]tetrachloroplatinum(IV), CHEMBL2146190” yielded a GI50 of 14.6 µM.

With “[Bis(aminomethyl)tetramethylenesilane]tetrachloropaltinum(IV), CHEMBL2146189”, halving of growth (GI50) required 0.184 µM. To CISPLATIN, CHEMBL11359 belongs 14 µM.

The values above are taken from ChEMBL document CHEMBL1201862, “PubChem BioAssay data set” (2004).
